Screens (PubChem BioAssay)
VACV mCherry inh – qHTS for Stage-Specific Inhibitors of Vaccinia Orthopoxvirus: mCherry Reporter Primary qHTS | AID 720579, 2013 | hit rate 0.63% among 310,000 | Vaccinia virus mCherry reporter infection, fluorescence | Potency, µM (top dose mostly 36.5 µM), for the others: top-dose activity change, negative = inhibition, most hits filed as inhibitors; calls by dose curve; tested in A549 cells; further: potency means the concentration at half of the fitted maximal effect; nearly all actives have a fitted effect of over 35% in size
LASV entry inh – qHTS for Inhibitors of binding or entry into cells for Lassa Virus; Potency, µM (doses to about 37.9 µM), for inactives: at the highest dose activity change, negative = inhibition, most hits filed as inhibitors; Lassa virus pseudotype entry inhibition, cell reporter; hit rate 1.2% among 300,000; AID 540256, 2011; calls by dose curve; tested in HEK293 cells; further: potency means the concentration at half of the fitted maximal effect; nearly all actives have a fitted effect of over 50% in size
FMDV antiviral – High Throughput Screening for Foot and Mouth Disease Virus Antivirals | Potency, µM (top dose mostly 57.9 µM), for the others: top-dose activity change, negative = inhibition, most hits filed as inhibitors | hit rate 1.2% among 410,000 | FMDV antiviral cell-based qHTS; calls by dose curve; tested in HEK293T cells; further: read-out not given here; potency means the concentration at half of the fitted maximal effect; nearly all actives have a fitted effect of over 45% in size
MARV entry inh – qHTS for inhibitors of binding or entry into cells for Marburg Virus; Potency, µM (series often up to 37.8 µM), inactives show top-dose activity change, negative = inhibition, hits mostly inhibitors; Marburg virus pseudotyped entry inhibition, cell reporter; hit rate 1.8% among 300,000; calls by dose curve; tested in HEK293 cells; further: potency means the concentration at half of the fitted maximal effect
VACV Venus inh – qHTS for Stage-Specific Inhibitors of Vaccinia Orthopoxvirus: Venus Reporter Primary qHTS. Potency, µM (highest dose often 36.5 µM), without a hit: at the top dose activity change, negative = inhibition, usual class: inhibitors. Vaccinia virus Venus reporter expression, fluorescence. hit rate 0.46% among 330,000; calls by dose curve; tested in A549 cells; further: potency means the concentration at half of the fitted maximal effect; nearly all actives have a fitted effect of over 30% in size
HCMV antiviral – qHTS Assay for inhibitors of the human cytomegalovirus (HCMV); HFF cells, HCMV-luciferase reporter, 72 h; hits give low values; activity change, negative = inhibition, % at 57.5 µM; hit rate 4.5% among 410,000; in the data active means activity change below about -60%; inconclusive means no clear call, values can overlap the other calls; inactive means above about -39%
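HFF cells seeded 16 h at 37C, treated with compounds, infected with luciferase-reporter HCMV at MOI 1 PFU/cell; luciferase read at 72 h post infection, normalized to buffer-only and Salinomycin controls.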
* hit, by the source's call; i = inactive; u = inconclusive; x = no result shown; [ ] = another dose, or the depositor's remark. An excerpt weighted towards active compounds, which were near 6.5% of everything screened. On the % scale 0 is the no-effect control and ±100 the full control effect.

SMILES	VACV mCherry inh	LASV entry inh	FMDV antiviral	MARV entry inh	VACV Venus inh	HCMV antiviral
COCCNc1c(-c2cc3ccc(C)c(C)c3[nH]c2=O)nc2ccccn12	u	5µM*	16%	u	-13%	137
O=C(c1ccoc1)N1CCN(c2cc(-c3ccccc3)nc3cc(-c4ccc(Br)cc4)nn23)CC1	-20%	x	22µM*	x	-24%	-63*
COc1ccc(NC(=O)CSC2=Nc3ccccc3N=C(c3ccc(F)cc3)C2)cc1OC	-15%	27%[46.1 µM]	u	x	-9%	-102*
O=C(NC1CCCCC1)N1CC(=O)N2[C@H](CO)[C@@H](c3ccc(Br)cc3)[C@@H]2C1	x	x	x	x	x	-18
COc1ccc2sc(N(CCCN(C)C)C(=O)c3ccc(S(=O)(=O)N4CCc5ccccc5C4)cc3)nc2c1	u	3.5µM*	25µM*	u	11µM*	-98*
O=C(C1CCCN(S(=O)(=O)c2cccc3nsnc23)C1)N1CC=C(c2ccccc2)CC1 (configuration not stated)	u	u	20µM*	u	u	-61*
Cc1c(Br)c(C(=O)NNC(=O)c2ccc(C(C)(C)C)cc2)nn1C	x	x	28%	x	x	-61*
CCCOc1ccc(-c2c(=O)n(OCc3ccc([N+](=O)[O-])cc3)c3ccccc3[n+]2[O-])cc1	-11%	u	-2%	-3%	0%	23
CN(C)c1ccc(C(=C2C=CC(=[N+](C)C)C=C2)c2c(O)c(S(=O)(=O)[O-])cc3cc(S(=O)(=O)O)ccc23)cc1	u	x	x	x	-11%	x
O=C(CN(CC(=O)NCc1ccccc1)CC(=O)NCc1ccccc1)NCc1ccccc1	x	x	x	x	x	-3
Cc1ccc(C(C#N)c2ccc(C(=O)c3ccc(F)cc3)cc2)cc1 (configuration not stated)	-15%[1.46 µM]	10µM*	-22%	u	u	-78*
COC(=O)c1ccccc1NC(=O)Cn1cnc2c1c(=O)n(C)c(=O)n2C	-15%	-15%	u	-6%[46.1 µM]	0%	19
C/C(=N\NC(=O)CNC(=O)c1ccc2c(c1)OCCO2)c1ccco1	-13%	u	23%	-16%	0%	24
CCN1/C(=C/C=C/c2oc3ccc(-c4ccccc4)cc3[n+]2CC)Oc2ccc(-c3ccccc3)cc21	169%	4.5µM*	8.9µM*	2.5µM*	x	-97*
COc1ccc(/C=C/c2nc(C#N)c(N3CCC(C(N)=O)CC3)o2)cc1OC	-18%	-7%[46.1 µM]	-1%	16%[46.1 µM]	-9%	6
Cc1cc(S(=O)(=O)NCc2ccncc2)c(C)cc1Br	-8%	u	-3%	u	-24%	-87*
COC(=O)c1ccc(NC(=O)CCn2cnnn2)cc1	-3%	u	-10%	x	0%	-18
COc1ccc(OC)c(CCNC(=O)CCCn2c(=O)c3cccn3c3ccccc32)c1	-7%	27%[46.1 µM]	0%	x	-12%	u
O=C(Nc1nccs1)c1ccc(S(=O)(=O)NCC2CCCCC2)cc1	u	25%[14.3 µM]	18%	u	u	-83*
COc1ccc(CCNC(=O)c2ccc(CS(=O)(=O)c3ccc(Cl)cc3)o2)cc1OC	x	26µM*	16µM*	15µM*	x	u
COCCNC(=O)c1oc2ccc3c(c2c1C)C(O)CC(C)(C)O3 (configuration not stated)	x	x	13%	x	x	40
Cc1ccc(NC(=S)Nc2ccc(OC(F)F)c(Cl)c2)cc1Cl	-25%	-29%	-17%	u	u	-89*
O=C(CCCN1C(=O)/C(=C/c2cccs2)SC1=S)Nc1ccccn1	-22%	2%	0%	-15%[46.1 µM]	2%	-98*
Fc1ccc(-n2nnnc2-c2cnc(-c3cccs3)nc2C(F)(F)F)cc1	x	u	16µM*	u	x	-86*
COc1ccccc1-c1cc(C(F)(F)F)nc(S(=O)(=O)CCCC(=O)N2CCCCC2C)n1 (configuration not stated)	-27%	u	7.9µM*	u	-21%	14
Cc1oc2ncn(CC(C)C)c(=O)c2c1C(=O)NCCCN1CCC(C)CC1	-21%	21%[46.1 µM]	11%	x	-24%	2
CN(C)c1ccc(N=Cc2cccn2C)cc1	u	6.3µM*	22%	u	u	u
O=C1C(=Cc2cccs2)Oc2ccccc21	-16%	u	45%	12%[46.1 µM]	9%	-69*
